These results are taken from the supplement of paper PMC11417369.

In all, about 25,000 sequences were measured (“ln(normalized median fluorescence intensity)”: median about 9.3, highest 2% from about 10 on). This excerpt belongs to a sample that is enriched for the highest values.

The subject of the experiment is PF3D7_0420300 AP2 domain 1 (GST-tagged). Briefly: gcPBM binding intensity (ln(normalized median fluorescence intensity)); higher = stronger DNA binding. The procedure, abridged:
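GST-fused DNA-binding domains of P. falciparum, expressed in E. coli, were applied at about 25 μg on average for 1 h to an Agilent 4 × 180k array of primer-extended double-stranded 36-bp intergenic genomic probes and negative controls. Binding intensity is the highest Masliner-normalised natural-log median intensity across replicate spots of either probe orientation, measured with Alexa488 anti-GST antibody and a 488 nm scan.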
Turning to “TATAAGAAAAATAACACACACATAAACATAAATACA [CACACA_site5536]”, the “gcPBM binding intensity (ln)” value was determined as 9.87. In the case of “ATTTAATACAAATACACACACAAATAAATACAGATA [CACACA_site5956]”, the “gcPBM binding intensity (ln)” value was determined as 10.2. As for “ATTTGGCAGAAACACACACACACACCCACCCACATA [CACACA_site589]”, the figure is 10.4. As for “AAAATAAAAAGAAAAAGAAAAAAGGGGGGGTAGGGG [CACACA_negctrl_site1048]”, the figure is 10.2. As for “TAATTATGCAGACACACACACACACGCAACTAAAAA [CACACA_site7253]”, the figure is 10.1; as for “AAAACACAATTTATTACACACATATATTATATATTA [CACACA_site1420]”, 9.49.

Take “TATATTTTCTATAGGTGTACTCCACATGCGGTGTTA [XGTACX_site7471]”: the “gcPBM binding intensity (ln)” value was 9.08. The same measure for “AAATAAATAATAAATAAATAAATAAAATACCAAATA [GTGCAC_negctrl_site620]”: 9.6. With “TAGTATTTATATGATTAACACACATATGGGTATTAA [CACACA_site8363]”, the “gcPBM binding intensity (ln)” value was 9.28. As for “TACACTTTTTATGAAGTGCATGTATAGCTCTTAAAA [GTGCAC_site9595]”, the figure is 8.78; as for “TATATATAAAAATATACACACACAAATGTATATATA [CACACA_site7956]”, 9.54; as for “AAAAAAATACAAATATGTACACATATATATTTAAAA [XGTACX_site4729]”, 9. On to “CAAAGAGAAATAAACACACACAAAATAAAGAAAAAA [CACACA_site2245]”, for which the “gcPBM binding intensity (ln)” value was found to be 9.74. The same measure for “ATATATGATGTAAAAGCACACATATATATATATATA [CACACA_site9330]”: 9.21. Take “AAACCTACATAACATACACACGCATATATATAATTT [CACACA_site8923]”: the “gcPBM binding intensity (ln)” value was 9.69. As for “CAAAAAAACAAACACACACACACACCCATATATATA [CACACA_site3653]”, the figure is 10.2; as for “AAAAACTAACTGTATTGTACTCTCTTATAAATTCAC [XGTACX_site8967]”, 9.15; as for ATATTTACTCACGTCTTGCACTGAGCAAGCATTATA, 9.02. As for “TATATTGAAAATAAAACATGCAATCACTCATACATA [TGCATGCA_site248]”, the figure is 9.36; as for “TAAATTTATAAATCACGTACATATTTATTTATATTT [XGTACX_site4532]”, 9.19. As for “TATATATATAGACACACACACATATAAATAAATAAA [CACACA_site444]”, the figure is 10.1. Turning to “TTAATATAACTTTTTGCACACTTAATTTTTTTTTTT [CACACA_site3364]”, the “gcPBM binding intensity (ln)” value was 9.44. On to “TACCAAAAGAAACACACACACAAAATATATAAATAT [CACACA_site1869]”, for which the “gcPBM binding intensity (ln)” value is 10.2. As for “TAAAAAGGAAGACACACACACACATATATAAATATA [CACACA_site7657]”, the figure is 10.2; as for “ACAAAATAAAAACACACACACAAACACAAAAAAATA [CACACA_site3390]”, 10.3; as for “TATATATATAAACACACACACACACCCAAGCGTAGC [CACACA_site4210]”, 10.1.

For “CTATTTCATGGACACACACACACAAACAAACATATA [CACACA_site4696]”, the “gcPBM binding intensity (ln)” value was found to be 10.2. For “TTTTGTTATTATAAATAGTAACATTTGTGAATATAT [TGCATGCA_negctrl_site132]”, the “gcPBM binding intensity (ln)” value was 8.92. Take “ATATATATATATATATGTACACATATATATACTCAC [XGTACX_site8043]”: the “gcPBM binding intensity (ln)” value stood at 9.37. The same measure for “ATAATATATATATAAACACACAAAAAAAATTATATA [CACACA_site1534]”: 9.74; for “AATAATATTAATAAAAGTACATGTGTAATATATATA [XGTACX_site5922]”: 9.51; for “TCCTTTTCATCTTGTAGTACGGAAATGTAGCTCCAA [XGTACX_site8563]”: 9.09. With “AAATATAATAAAATGACACACGCATATATATATATA [CACACA_site8900]”, the “gcPBM binding intensity (ln)” value was 9.38. As for “TATATATATTGTTATTGTACACAAATATAGGAAATA [XGTACX_site7110]”, the figure is 9.23; as for “ATATATATGAAACACACACACAAAAAAAAAAAAAAA [CACACA_site3647]”, 9.69. The same measure for “AGGATATGCAGACACACACACATATAGATTTATATA [CACACA_site7100]”: 9.73; for “TATTAAACTAAATGTAGTACATACACAAAAGAAACC [XGTACX_site606]”: 9.75. As for “ACTTGACACGGACACACACACATATATAAAAAAAAA [CACACA_site4576]”, the figure is 9.87; as for “CACTAAAATGGACACACACACACACCGATATATATA [CACACA_site6139]”, 10.2; as for “AAAAAAAAAAAACACACACACACATACACATACATA [CACACA_site2858]”, 10.2. In the case of “CATACATACAAACACACACACACACCGATATATATA [CACACA_site8952]”, the “gcPBM binding intensity (ln)” value amounted to 10.3. For the sequence “TATATATATATAGGTTGTACATTTTGATGTTTACGT [XGTACX_site5503]”, the “gcPBM binding intensity (ln)” value was determined as 9.42. “TTATAAAAAAAAATAACACACAGACATAAGAATAAA [CACACA_site9383]”: the “gcPBM binding intensity (ln)” value was found to be 9.95. The same measure for “AAATTAAAAAAAAATAAATAAAAAAAAAAAAAAAAT [CACACA_negctrl_site1611]”: 9.35. The same measure for “TTTAATCATATGTTATATAATAAGCCCCCCCCCCAA [CACACA_negctrl_site486]”: 10.4. As for “TATATATATATATGTACACACACACCGATAAATAAA [CACACA_site8041]”, the figure is 9.99.
